# Experimental data taken from PubChem BioAssay AID1159580 (chemical genetic matrix, 2015).
# “And” between values parts separate entries of the source, which are not always exact repeats. Equal entries are not always repeated. Among all 5,500 compounds or so, about 2,000 (36%) were called active. Not shown: some 18% with an inconclusive outcome. The list shows a part of the results. Values without a mark were called inactive. Cut-off read from the data, not from the text of the source: active = normalized growth mostly below about 0.91 (no sharp cut-off); inconclusive = no clear call, values can overlap the other calls; inactive = mostly above about 0.92.
# Test: chemical genetic growth profiling, strain panel (AID 1159580);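 note: tested at 20 µM; growth read once vehicle control cultures reached saturation at 30 °C; 1 = growth at the plate median or of vehicle wells; lower values mean less growth of the strain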
# Conditions: S. cerevisiae deletion strains, growth OD
smiles,measurement,setting,value
Oc1cc2c(cc1O)C1c3ccc(O)c(O)c3OCC1(O)C2 (centres undefined),normalized growth,"locus YAL021C, strain ccr4, hits give low values",1
same,normalized growth,"locus YAL030W, strain snc1, hits give low values",1.01
same,normalized growth,"locus YBL061C, strain skt5, hits give low values",0.993
same,normalized growth,"locus YBR009C, strain hhf1, hits give low values",1
same,normalized growth,"locus YBR021W, strain FUR4, hits give low values",1.01
same,normalized growth,"locus YBR023C, strain chs3, hits give low values",0.995
same,normalized growth,"locus YBR171W, strain sec66, hits give low values",1.01
same,normalized growth,"locus YBR229C, strain ROT2, hits give low values",1
same,normalized growth,"locus YBR231C, strain swc5, hits give low values",0.956
same,normalized growth,"locus YBR279W, strain paf1, hits give low values",0.984
same,normalized growth,"locus YCL011C, strain gbp2, hits give low values",1.01
same,normalized growth,"locus YCL016C, strain dcc1, hits give low values",1
same,normalized growth,"locus YCL029C, strain bik1, hits give low values",0.997
same,normalized growth,"locus YCL069W, strain vba3, hits give low values",1.02
same,normalized growth,"locus YCR088W, strain abp1, hits give low values",1.02
same,normalized growth,"locus YDL005C, strain med2, hits give low values",1
same,normalized growth,"locus YDL035C, strain GPR1, hits give low values",0.973
same,normalized growth,"locus YDL040C, strain nat1, hits give low values",1.04
same,normalized growth,"locus YDL074C, strain BRE1, hits give low values",0.852
same,normalized growth,"locus YDL101C, strain DUN1, hits give low values",0.908
same,normalized growth,"locus YDL134C, strain PPH21, hits give low values",0.832 (active)
same,normalized growth,"locus YDL185W, strain tfp1, hits give low values",0.961
same,normalized growth,"locus YDL192W, strain arf1, hits give low values",0.997
same,normalized growth,"locus YDR001C, strain nth1, hits give low values",1.02
same,normalized growth,"locus YDR069C, strain doa4, hits give low values",0.936
same,normalized growth,"locus YDR101C, strain arx1, hits give low values",1.07
same,normalized growth,"locus YDR137W, strain rgp1, hits give low values",1.05
same,normalized growth,"locus YDR159W, strain sac3, hits give low values",1.03
same,normalized growth,"locus YDR162C, strain NBP2, hits give low values",0.821 (active)
same,normalized growth,"locus YDR195W, strain ref2",1.02
same,normalized growth,"locus YDR297W, strain sur2, hits give low values",1.01
same,normalized growth,"locus YDR318W, strain mcm21, hits give low values",0.99
same,normalized growth,"locus YDR334W, strain swr1, hits give low values",0.991
same,normalized growth,"locus YDR335W, strain msn5, hits give low values",0.996
same,normalized growth,"locus YDR388W, hits give low values",0.998
same,normalized growth,"locus YDR392W, strain spt3, hits give low values",0.991
same,normalized growth,"locus YDR502C, strain sam2, hits give low values",1.01
same,normalized growth,"locus YEL003W, strain gim4, hits give low values",1.01
same,normalized growth,"locus YEL037C, strain rad23, hits give low values",1.02
same,normalized growth,"locus YEL061C, strain CIN8 (second series), hits give low values",1.02
same,normalized growth,"locus YEL061C, strain CIN8, hits give low values",0.964
same,normalized growth,"locus YER015W, strain faa2, hits give low values",0.983
same,normalized growth,"locus YER016W, strain bim1, hits give low values",1.02
same,normalized growth,"locus YER110C, hits give low values",0.999
same,normalized growth,"locus YER111C, strain swi4, hits give low values",0.961
same,normalized growth,"locus YER155C, strain BEM2 (second series), hits give low values",1.02
same,normalized growth,"locus YER155C, strain BEM2, hits give low values",1.02
same,normalized growth,"locus YER167W, strain BCK2, hits give low values",1.04
same,normalized growth,"locus YFR010W, strain ubp6, hits give low values",0.983
same,normalized growth,"locus YGL078C, strain dbp3, hits give low values",0.972
same,normalized growth,"locus YGL086W, strain mad1, hits give low values",0.966
same,normalized growth,"locus YGL173C, strain kem1, hits give low values",0.985
same,normalized growth,"locus YGL227W, strain vid30, hits give low values",1.01
same,normalized growth,"locus YGL240W, strain doc1, hits give low values",1.04
same,normalized growth,"locus YGL248W, strain PDE1, hits give low values",0.893
same,normalized growth,"locus YGL253W, strain hxk2, hits give low values",1.01
same,normalized growth,"locus YGR078C, strain PAC10, hits give low values",0.916
same,normalized growth,"locus YGR135W, strain pre9, hits give low values",0.946
same,normalized growth,"locus YGR252W, strain gcn5, hits give low values",0.992
same,normalized growth,"locus YHR013C, strain ard1, hits give low values",0.987
same,normalized growth,"locus YHR027C, strain rpn1, hits give low values",0.98
same,normalized growth,"locus YHR030C, strain SLT2, hits give low values",1
same,normalized growth,"locus YHR079C, strain IRE1 (second series), hits give low values",1.01
same,normalized growth,"locus YHR079C, strain IRE1, hits give low values",1.01
same,normalized growth,"locus YHR094C, strain hxt1, hits give low values",1.01
same,normalized growth,"locus YHR129C, strain ARP1, hits give low values",0.912 (active)
same,normalized growth,"locus YHR142W, strain chs7, hits give low values",0.99
same,normalized growth,"locus YHR200W, strain rpn10, hits give low values",0.976
same,normalized growth,"locus YIL066C, strain RNR3, hits give low values",0.939
same,normalized growth,"locus YIL073C, strain SPO22, hits give low values",0.683
same,normalized growth,"locus YIL125W, strain kgd1, hits give low values",1
same,normalized growth,"locus YIR030C, strain dcg1, hits give low values",1.01
same,normalized growth,"locus YJL092W, strain hpr5, hits give low values",1.02
same,normalized growth,"locus YJL095W, strain BCK1 (second series), hits give low values",1.01
same,normalized growth,"locus YJL095W, strain BCK1, hits give low values",0.811 and 0.994
same,normalized growth,"locus YJL115W, strain asf1, hits give low values",1
same,normalized growth,"locus YJL129C, strain trk1, hits give low values",1.07
same,normalized growth,"locus YJL134W, strain LCB3, hits give low values",0.992
same,normalized growth,"locus YJL154C, strain vps35, hits give low values",1.02
same,normalized growth,"locus YJL164C, strain tpk1, hits give low values",0.991
same,normalized growth,"locus YJL166W, strain qcr8, hits give low values",0.991
same,normalized growth,"locus YJL168C, strain set2, hits give low values",0.984
same,normalized growth,"locus YJL187C, strain SWE1 (second series), hits give low values",0.856 (active)
same,normalized growth,"locus YJR043C, strain POL32, hits give low values",0.95
same,normalized growth,"locus YJR066W, strain TOR1, hits give low values",0.913
same,normalized growth,"locus YKL009W, strain mrt4, hits give low values",1.06
same,normalized growth,"locus YKL068W, hits give low values",0.983
same,normalized growth,"locus YKL085W, strain MDH1 (second series), hits give low values",0.977
same,normalized growth,"locus YKL085W, strain MDH1, hits give low values",0.977
same,normalized growth,"locus YKL160W, strain elf1, hits give low values",0.983
same,normalized growth,"locus YKR001C, strain vps1, hits give low values",1.03
same,normalized growth,"locus YKR026C, strain gcn3, hits give low values",1.01
same,normalized growth,"locus YKR091W, strain srl3, hits give low values",1.02
same,normalized growth,"locus YLL001W, strain dnm1, hits give low values",1.01
same,normalized growth,"locus YLL026W, hits give low values",1.01
same,normalized growth,"locus YLL041C, strain sdh2, hits give low values",1.03
same,normalized growth,"locus YLR027C, strain aat2, hits give low values",0.984
same,normalized growth,"locus YLR039C, strain RIC1, hits give low values",0.916
same,normalized growth,"locus YLR058C, strain SHM2, hits give low values",0.916
same,normalized growth,"locus YLR102C, strain apc9, hits give low values",0.998
same,normalized growth,"locus YLR113W, strain HOG1, hits give low values",1.07
same,normalized growth,"locus YLR221C, strain rsa3, hits give low values",0.986
same,normalized growth,"locus YLR258W, strain gsy2, hits give low values",1.02
same,normalized growth,"locus YLR262C, strain YPT6 (second series), hits give low values",0.979
same,normalized growth,"locus YLR268W, strain sec22, hits give low values",1.04
same,normalized growth,"locus YLR320W, strain mms22, hits give low values",0.999
same,normalized growth,"locus YLR330W, strain CHS5, hits give low values",0.974
same,normalized growth,"locus YLR342W, strain FKS1 (second series), hits give low values",0.696 (active)
same,normalized growth,"locus YLR342W, strain FKS1, hits give low values",0.979
same,normalized growth,"locus YLR357W, strain rsc2, hits give low values",0.907
same,normalized growth,"locus YLR370C, strain arc18, hits give low values",0.987
same,normalized growth,"locus YLR371W, strain rom2, hits give low values",0.932
same,normalized growth,"locus YLR384C, strain iki3, hits give low values",1
same,normalized growth,"locus YLR418C, strain cdc73, hits give low values",0.963
same,normalized growth,"locus YML016C, strain PPZ1, hits give low values",0.86 (active)
same,normalized growth,"locus YML032C, strain rad52, hits give low values",1.07
same,normalized growth,"locus YML120C, strain ndi1, hits give low values",1.04
same,normalized growth,"locus YML124C, strain tub3, hits give low values",1.02
same,normalized growth,"locus YMR058W, strain fet3, hits give low values",0.784 (active)
same,normalized growth,"locus YMR078C, strain ctf18, hits give low values",1.01
same,normalized growth,"locus YMR125W, strain sto1, hits give low values",1.05
same,normalized growth,"locus YMR129W, hits give low values",1.03
same,normalized growth,"locus YMR205C, strain PFK2, hits give low values",1.02
same,normalized growth,"locus YMR223W, strain ubp8, hits give low values",0.977
same,normalized growth,"locus YMR231W, strain pep5, hits give low values",0.995
same,normalized growth,"locus YMR307W, strain GAS1, hits give low values",0.784
same,normalized growth,"locus YNL067W, strain RPL9B, hits give low values",0.931
same,normalized growth,"locus YNL071W, strain lat1, hits give low values",1.01
same,normalized growth,"locus YNL153C, strain GIM3, hits give low values",0.908
same,normalized growth,"locus YNL183C, strain NPR1, hits give low values",0.907
same,normalized growth,"locus YNL209W, strain ssb2, hits give low values",0.958
same,normalized growth,"locus YNL233W, strain BNI4, hits give low values",0.911
same,normalized growth,"locus YNL248C, strain rpa49, hits give low values",0.995
same,normalized growth,"locus YNL250W, strain rad50, hits give low values",0.952
same,normalized growth,"locus YNL271C, strain bni1, hits give low values",0.988
same,normalized growth,"locus YNL298W, strain CLA4, hits give low values",0.991
same,normalized growth,"locus YNL307C, strain MCK1, hits give low values",0.996
same,normalized growth,"locus YNL322C, strain KRE1 (second series), hits give low values",1.01
same,normalized growth,"locus YNL322C, strain KRE1, hits give low values",0.902 (active)
same,normalized growth,"locus YNR049C, strain mso1, hits give low values",1.02
same,normalized growth,"locus YNR052C, strain pop2, hits give low values",0.954
same,normalized growth,"locus YOL006C, strain TOP1, hits give low values",0.585
same,normalized growth,"locus YOL012C, strain htz1",0.422
same,normalized growth,"locus YOL147C, strain pex11, hits give low values",1.01
same,normalized growth,"locus YOR001W, strain rrp6, hits give low values",0.991
same,normalized growth,"locus YOR061W, strain CKA2, hits give low values",0.945
same,normalized growth,"locus YOR069W, strain VPS5, hits give low values",0.953
same,normalized growth,"locus YOR070C, strain gyp1, hits give low values",0.965
same,normalized growth,"locus YOR080W, strain dia2, hits give low values",1.01
same,normalized growth,"locus YOR083W, strain WHI5, hits give low values",0.971
same,normalized growth,"locus YOR106W, strain vam3, hits give low values",0.985
same,normalized growth,"locus YOR136W, strain idh2, hits give low values",1.02
same,normalized growth,"locus YOR144C, strain elg1, hits give low values",1.01
same,normalized growth,"locus YOR184W, strain ser1, hits give low values",1.09
same,normalized growth,"locus YOR231W, strain MKK1, hits give low values",1.01
same,normalized growth,"locus YOR265W, strain rbl2, hits give low values",1
same,normalized growth,"locus YOR270C, strain vph1, hits give low values",1.05
same,normalized growth,"locus YOR290C, strain snf2, hits give low values",0.997
same,normalized growth,"locus YOR316C, strain cot1, hits give low values",0.996
same,normalized growth,"locus YPL051W, strain arl3, hits give low values",0.929
same,normalized growth,"locus YPL078C, strain atp4, hits give low values",1.02
same,normalized growth,"locus YPL106C, strain sse1, hits give low values",0.957
same,normalized growth,"locus YPL240C, strain hsp82, hits give low values",1.02
same,normalized growth,"locus YPL256C, strain CLN2, hits give low values",1.02
same,normalized growth,"locus YPR119W, strain clb2, hits give low values",1.01
same,normalized growth,"locus YPR141C, strain kar3, hits give low values",0.982
same,normalized growth,"locus YPR163C, strain tif3, hits give low values",1.01
same,normalized growth,"locus YPR167C, strain met16, hits give low values",1.01
same,normalized growth,"strain wtn01, hits give low values",1.02
